The target of the first assay is ADORA2B. Description: pooled miR-30 sensor sort-seq; sequence = guide strand. The note with it: shRNA.
TTCATTCGTGGTTCCATCCCAG came in with a sensor-assay potency score (higher = more potent) of -0.119.

TTTCACAATGAAAACCAGCCGT: the sensor-assay potency score (higher = more potent) is -0.477.

Regarding TTTCCTTGTGAGGTGTAGCTAT, the sensor-assay potency score (higher = more potent) was -0.397.

Sequence TTAAAAACAAAAGAGTCTGTTA showed a sensor-assay potency score (higher = more potent) of -0.121.

TTGAAATATACCATGTAGCTCA had a sensor-assay potency score (higher = more potent) of 0.0522.

The sequence TAAATATATTTGTCAATCCTTG registered a sensor-assay potency score (higher = more potent) of -0.669.

On to TATACCATGTAGCTCATGGGGA, for which the sensor-assay potency score (higher = more potent) was -0.182.

With TTAATGTAGATCACCAGCATTA, the sensor-assay potency score (higher = more potent) is -1.17.

As for TTTTGTGAAAAGTGTAGCGGAA, the sensor-assay potency score (higher = more potent) was 0.0237.

Consider TTAGAATCCATTCAAGCTGTTG, for which the sensor-assay potency score (higher = more potent) is -0.667.

As to TTGGTGGCACTGTCTTTACTGT, the sensor-assay potency score (higher = more potent) was -1.19.

The sequence TTGACAACTGAATTGGCATGTG registered a sensor-assay potency score (higher = more potent) of -0.143.

With AAACTTTTATACCTGAGCGGGA, the sensor-assay potency score (higher = more potent) is -0.968.

A further assay concerns the target ADRA1D. The description is as above. As to conditions: shRNA.
Take TTCTTCTCACGGGAGAACTTGA: the sensor-assay potency score (higher = more potent) was -1.13.

Turning to TACCGCAGAAGCGCTCGTCAGG, the sensor-assay potency score (higher = more potent) is -1.24.

In the case of TTGGTGACGGTCTGCAGGTGGC, the sensor-assay potency score (higher = more potent) is -1.18.

TGAGAGGATGACAAGCAGGTTA showed a sensor-assay potency score (higher = more potent) of -0.372.

Turning to TAGTTGGTGACGGTCTGCAGGT, the sensor-assay potency score (higher = more potent) was -0.977.

In the case of TAGGGACACAGCCTCCACCTCT, the sensor-assay potency score (higher = more potent) was -1.05.

Sequence TTCACGATGAAATAGTTGGTGA registered a sensor-assay potency score (higher = more potent) of -0.48.

In the case of TTGGCCGCTTTCTTCTCACGGG, the sensor-assay potency score (higher = more potent) is -0.602.

As for TGACAAGCAGGTTACCTGCCAC, the sensor-assay potency score (higher = more potent) is -0.511.

On to ATGCGCAGCACCACCTCGGAGG, for which the sensor-assay potency score (higher = more potent) was -1.52.

Take TAGATGAGCGGGTTCACGCAGC: the sensor-assay potency score (higher = more potent) was -0.546.

For the sequence AAGAAGAAAGGGAACCAGCAGA, the sensor-assay potency score (higher = more potent) was -0.303.

TACGGTGGCGCTCAGCAGCAGG: the sensor-assay potency score (higher = more potent) was -1.13.

On to TTCAGCTGCGGGAACAAGGAGC, for which the sensor-assay potency score (higher = more potent) is -0.905.

Turning to ATAGTTGGTGACGGTCTGCAGG, the sensor-assay potency score (higher = more potent) was -1.13.

As to TTGCGCTCGGTCATGATGGCTG, the sensor-assay potency score (higher = more potent) is -0.179.

As for TAGAAGGAGCACACGGAGGAGA, the sensor-assay potency score (higher = more potent) was -0.379.

In turn, TTGGCGCGCAGCTGGGTCGTGG displayed a sensor-assay potency score (higher = more potent) of -1.53.

Sequence TACCGGTCCACGGAGATGGTGC registered a sensor-assay potency score (higher = more potent) of -1.15.

As to TAGTCGGCCAATTCGTAGGCCT, the sensor-assay potency score (higher = more potent) is -0.797.

TACATGACCACGATGACCGCCA: the sensor-assay potency score (higher = more potent) turned out to be 0.517.

With TGCTGTAGTCGGCCAATTCGTA, the sensor-assay potency score (higher = more potent) is -0.975.

Another assay concerns the target ADRA2B. The assay is described as above. The note with it: shRNA.
Take TACTCTGGCCTCAACAACCCAC: the sensor-assay potency score (higher = more potent) is -0.575.

TTCAGTGAGCTGTTGCAGTAGC registered a sensor-assay potency score (higher = more potent) of 0.233.

TTTTTGGTTCTCTAGTGTGTTC yielded a sensor-assay potency score (higher = more potent) of -1.08.

In turn, TTGGAGTTGTACTCCAGCGCGC had a sensor-assay potency score (higher = more potent) of -0.762.

For TTTATTGATAAAATAGCTCAGA, the sensor-assay potency score (higher = more potent) was -0.103.

The record behind these values is the OligoGym collection.
Also: reference of the scale not given here.
